# Experimental data taken from ChEMBL document CHEMBL1157539, “Thousands of chemical starting points for antimalarial lead identification” (Nature, 2010).
# In all, about 13,000 compounds were measured (“IFI”: median about 4, highest 2% from about 17 on). The list comes from a sample in which the highest values are over-represented; it also holds similar structures and randomly drawn compounds.
# Test: GSK_TCMDC: Inhibition Frequency Index (IFI). The number of non-kinase HTS assays where a compound showed > 50 % inhibition, expressed as a percentage of the number of such assays in which the compound was tested
# Assay type: functional
row,Structure (SMILES),IFI [%]
1,O=C(C=Cc1ccc(Cl)c(Cl)c1)NCCCCCN1CCCC(CCCNS(=O)(=O)c2cccc3cccnc23)C1 (stereo not drawn),5.8
2,CS(=O)(=O)CCNCc1nc(-c2ccc3c(=O)[nH]cnc3c2)cs1,22.6
3,CCn1c(-c2nonc2N)nc2c(-c3ccccc3)ncc(OCCCNCCCN3CCOCC3)c21,3.08
4,CC(C)c1ccc(OCCCON2C(=N)N=C(N)NC2(C)C)cc1,6.34
5,COc1cccc(NC(=O)Nc2ccc(Nc3nc(C)cc(N4CCCC4)n3)cc2)c1,17.3
6,COc1cc(NCCCCCNc2cc(Cl)nc3ccccc23)nc2ccccc12,15.8
7,CC(=O)Nc1ccc(Cl)c(Cl)c1,0
8,O=c1c(Br)ccccc1Br,11.6
9,CCCCOc1ccc(CNCCCCCCNCc2ccc(OCCCC)c3ccccc23)c2ccccc12,17.8
10,CS(=O)(=O)c1cccc2sc(N3CCN(C(=O)c4ccc([N+](=O)[O-])o4)CC3)nc12,4
11,Cc1ccc(NC(=O)c2cc(S(=O)(=O)NC(C)(C)C)ccc2C)nc1,0
12,CC(C)(C)CCN1CCC(CNC(=O)c2cc(-c3cccc(C(F)(F)F)c3)cs2)C1 (stereo not drawn),10
13,CCSc1ccc(C)cc1CON1C(N)=NC(N)=NC1(C)C,6.34
14,O=[N+]([O-])c1ccc2nc(Nc3cccc(C(F)(F)F)c3)c(Nc3cccc(C(F)(F)F)c3)nc2c1,5.88
15,O=S(=O)(NCCN1CCCC1)c1cccc(-c2ccc(CNCc3ccccc3)cc2)c1,5.88
16,CN(C)c1ccc(OCCCCCCOc2ccccc2)cc1,0.72
17,Clc1ccc(CNCCCCCCNCc2ccc(Cl)cc2)cc1,11.3
18,Oc1c(CN2CCC(Cc3ccccc3)CC2)cc(Cl)c2cccnc12,18.8
19,C/C=C/COc1ccc2ccccc2c1CNCCCCCCCCNCc1c(OC/C=C/C)ccc2ccccc12,16.6
20,COc1ccc(-c2cncc3ccc(C(=O)NCc4ccncc4)nc23)cc1,6.45
21,Clc1ccc(Nc2nc3nonc3nc2Nc2ccc(Cl)c(Cl)c2)cc1,19.4
22,FC(F)(F)COc1c(CCNCCCCNCCc2ccc3ccccc3c2OCC(F)(F)F)ccc2ccccc12,19.3

row,Structure (SMILES),IFI [%]
1,O=C(Nc1ccc(-c2oc(C(=O)NCCc3cccc(Cl)c3)cc2-c2ccncc2)cc1)Nc1cccc(Cl)c1,2.78
2,O=C(N[C@H]1CCN(CCc2ccc(O[C@H]3CCNC3)c(F)c2)C1)c1ccc(Cl)c(Cl)c1,6
3,COc1ccc(NC(=O)Nc2ccc(Nc3nc(C)cc(N4CCCC4)n3)cc2)cc1,11.8
4,O=C1CCCN1CCCNCc1cccc(-c2cccc(-c3nc4cc(F)ccc4[nH]3)c2)c1,4.85
5,CC(C)N1CCN(C(CN2CCN(CCCOc3ccc4ccccc4c3)CC2)c2ccc(F)cc2)CC1 (stereo not drawn),9.85
6,COc1ccc(C(=O)Nc2ccc(Cl)cc2C(=O)Nc2ccncc2)cc1,1.35
7,Nc1c2ccccc2nc2cc([N+](=O)[O-])ccc12,6.92
8,Cc1ccc(Nc2cc(C)nn2-c2nc(C)cc(O)n2)cc1,12.3
9,COc1ccc(CCN(C)CCOc2ccc(NC(=O)c3cccc4cc5ccccc5nc34)cc2)cc1OC,6.67
10,COc1cc2nc(NCCn3cccn3)nc(NCCc3ccccc3)c2cc1OC,4.23
11,N#Cc1ccc(CN2CCCN(Cc3cccc(NC(=O)c4ccc(-c5ccccc5)cc4)c3)CC2)cc1,8.28
12,CCCCN(CCCC)CCCCNc1c2ccc(Cl)cc2nc2ccc(OC)cc12,6.87
13,CCCCCOc1ccc(C(=NC)N(CCCCC)CCCCC)c2ccccc12,25.2
14,C=CCOC(=O)N1CCC(CNCc2ccc(-c3cccc(-c4nc5cc(F)ccc5[nH]4)c3)cc2)C1 (stereo not drawn),2.91
15,O=C(Nc1ccc(Cl)c(C(F)(F)F)c1)N[C@H]1CCN(CCCCCNC(=O)C2CC2c2ccc(Cl)c(Cl)c2)C1 (stereo partly drawn),12.2
16,O=C(Cn1c(SCc2cccc(F)c2F)cc(=O)c2ccccc21)N(CCCn1ccnc1)Cc1ccc(-c2ccc(C(F)(F)F)cc2)cc1,2.17
17,Cc1cc(N2CCCC2)nc(Nc2ccc(NC(=O)Nc3ccccc3)cc2)n1,16.2
18,CCCc1cc(OCCCOc2ccccc2)ccc1OCCCON1C(=N)N=C(N)NC1(C)C,21.1
19,CCOc1c(CCNCCCCNCCc2ccc3ccccc3c2OCC)ccc2ccccc12,18.4
20,Cc1cc(N(C)C)nc(Nc2ccc(NS(=O)(=O)c3ccccc3)cc2)n1,9.62
21,COC(=O)c1ccc2nc(-c3cc(-c4cccc(-c5ccccc5)c4)cnc3N)[nH]c2c1,2.94
22,CN(C)c1ccc(C(c2ccc(N(C)C)cc2)c2cc([N+](=O)[O-])ccc2Cl)cc1,1.47

row,Structure (SMILES),IFI [%]
1,Cc1cc(N(C)C)nc(Nc2ccc(NC(=O)c3c(F)cccc3Cl)cc2)n1,1.89
2,NC(=O)c1ccccc1Nc1nc(Nc2cc[nH]n2)ncc1Cl,0
3,CCOC(=O)c1c(CNc2ccncc2)n(C)c2cc(Br)c(OC(C)=O)cc12,0.74
4,CC(CN(C)C)C(=O)Nc1cccc(-c2cccc(-c3nc4ccccc4[nH]3)c2)c1 (stereo not drawn),5.41
5,Cc1noc(C)c1-c1cccc(CNCc2ccc(-c3ccc(-c4nc5cc(F)ccc5[nH]4)cc3)cc2)c1,8.91
6,CCCOc1ccc(CNCCCCCCNCc2ccc(OCCC)c3ccccc23)c2ccccc12,15.6
7,C=CCn1ccc2c3c(N)nc(N)nc3ccc21,6.4
8,O=C(Cn1c(CCc2cccc(F)c2F)nc(=O)c2ccccc21)N(Cc1ccc(-c2ccc(C(F)(F)F)cc2)cc1)C1CCN(C2=NCCS2)CC1,12.5
9,Cc1ccc(C(=O)Nc2ccc(F)cc2)cc1-c1nc(NC2CC(C)(C)NC(C)(C)C2)nc2c1ccc(=O)n2-c1c(F)cccc1F,10.9
10,Oc1ccc2ccccc2c1C=NNc1nc(=Nc2ccccc2)nc(N2CCOCC2)[nH]1,3.68
11,CC(Cc1ccc(OCCN2CCN(c3ccccc3)CC2)cc1)NCC(O)c1cccc(Cl)c1F (stereo not drawn),12
12,CN(C)CCNc1ncnc2c1[nH]c1ccc(Cl)cc12,0
13,CC1(C)NC(N)=NC(=N)N1OCCOc1ccc(Cc2ccccc2)cc1,4.41
14,CCC(C)c1ccc(NC(=O)C(C)c2ccc([N+](=O)[O-])cc2)cc1 (stereo not drawn),23.7
15,Cc1cccc(CNc2nc(C)cc(N[C@@H](Cc3ccccc3)C(=O)NC3CCCC3)n2)c1,27.3
16,O=S(=O)(Nc1cccc(CCN2CCCCC2CCN2CCCC2)c1)c1ccc2ccccc2c1 (stereo not drawn),13.1
17,O=C(NC1CCN(Cc2ccc(F)cc2)CC1)c1ccc(-c2cccc(C(F)(F)F)c2)s1,24.6
18,O=C(NC1CCN(CCCc2ccccc2)CC1)c1ccc(-c2cccc(C(F)(F)F)c2)s1,17.2
19,CCCCNC(=N)Nc1ccc(OCCCOc2ccc(NC(=N)NCCCC)cc2)cc1,2.99
20,CO/C(=C\C=C\c1cc2cc(Cl)c(Cl)cc2[nH]1)C(=O)NCCCN1CCN(c2cccc(Cl)c2)CC1,8.27
21,COc1ccc(-c2cnc3ccc(NCCCO)nn23)cc1OC,6.77
22,COc1ccccc1C1CCN(C2CCC(NC(=O)c3cc(-c4ccc(Cl)cc4)cs3)CC2)CC1 (stereo not drawn),16.4

row,Structure (SMILES),IFI [%]
1,COc1ccc(CC2(c3ccc(F)cc3)N=C(N)N(CCCc3ccc(F)c(F)c3)C2=O)cc1 (stereo not drawn),20
2,Cc1ccc(NC(=O)c2cccc(C#N)c2)cc1-c1ccc(C(=O)Nc2ccncc2)cc1,24.6
3,Cc1ccc(NC(=O)Nc2ccccc2F)cc1-c1ccc(C(=O)Nc2ccncc2)cc1,26.4
4,COc1ccc(CCNCCCCCCNCCc2ccccc2Cl)cc1OC,2.88
5,COc1cccc2c(NN=Cc3cccc(Cl)c3)ccnc12,3.62
6,COc1ccc2cc(-c3nc(-c4c(Cl)cccc4Cl)[nH]c3-c3ccnc(NCCC4CCCN4C)c3)ccc2c1 (stereo not drawn),11.3
7,O=C(CNCC1CCCCC1)Nc1cc(C(F)(F)F)ccc1Cl,4.23
8,N#Cc1cccc(Nc2nccc(NCC(O)c3ccc(C(F)(F)F)cc3)n2)c1 (stereo not drawn),20.4
9,CN1CCCN(c2ccnc3cc4c(cc23)N(C(=O)c2ccc(Cl)cc2Cl)CC4)CC1,0.72
10,O=C(NCCc1cccc(Cl)c1Cl)c1ccc(N2CCN(c3ccncc3)CC2)nc1,10.4
11,COc1ccc(S(=O)(=O)NCC2CCCN(CCCCCNC(=O)/C=C/c3ccc(Cl)c(Cl)c3)C2)cc1 (stereo not drawn),9.22
12,CN(C)c1ccc(CN2CCC(NC(=O)c3ccc(-c4ccc(N(C)C)cc4)s3)CC2)cc1,15.5
13,COc1ccc(CNC2CCN(C)CC2)cc1-c1cccc(S(=O)(=O)NCc2ccccc2)c1,11
14,COc1ccc(CNc2ncnc3c2[nH]c2ccc(F)cc23)cc1,17.2
15,FC(F)(F)c1cccc(Nc2nc3ccccc3nc2Nc2cccc(C(F)(F)F)c2)c1,10
16,CC(C)COc1ccc(Cl)cc1Cc1ccc(-c2nc3cc(CCN(C)C)ccc3[nH]2)o1,16
17,CC(C)COc1ccc(Cl)cc1Cc1ccc(-c2nc3ccc(Br)cc3[nH]2)o1,19.8
18,CCC(C)(C)c1ccc(S(=O)(=O)Nc2ccc(Cl)c(OCCN3CCCCC3)c2)cc1,43.1
19,Nc1nc(N)c2cc(NC(=O)c3ccc(Cl)c(Cl)c3)ccc2n1,15.9
20,COc1cc(NCCCNCC2c3ccccc3Oc3ccccc32)nc2ccccc12,20.8
21,Cc1ccccc1C1CCN(C2CCC(NC(=O)c3cc4cc(C(C)C)ccc4[nH]3)CC2)CC1 (stereo not drawn),19.6
22,CCCCOC(=O)c1ccc(NC(=O)Nc2ccc(Cn3ncc(N4CCCNCC4)c(Cl)c3=O)cc2)cc1,5.97
